Results filed as inconclusive are left out. Active and inactive are the calls of the source. How the source made its calls, unless noted: active means hit-call score of the fitted dose curve at least 0.9, where 1 is the maximum; inconclusive means response in the unintended direction; inactive means score below 0.9.
Key:
[1] = TOX21_p53_BLA_p2_viability: Viability Assessment in the Tox21 HCT-116 p53 Agonism Beta-lactamase Assay, Phase 2 (AID 2283591);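 further: actives lower the ATP signal meaning cytotoxicity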
Procedure, shortened: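 HCT116 p53-bla cells, 4000/well, dosed after 5 h plating (217-fold dilution of DMSO stocks) and incubated 16 h at 37C. Viability taken as cellular ATP by CellTiter-Glo luminescence after 30 min RT; signal loss marks cytotoxicity.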

[2] = molecular target: Cellular tumor antigen p53 (Homo sapiens) (UniProt P04637); test: TOX21_p53_BLA_p2_ratio: Tox21 HCT-116 p53 Agonism Beta-lactamase Assay, Ratio, Phase 2 (AID 2283592)
Procedure, shortened: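 An inducible beta-lactamase reporter in HCT116 cells signals p53 pathway activation. After 16 h chemical exposure at 37C, cells load CCF4-AM substrate for 2 h at room temperature; activity is the cleaved/uncleaved emission ratio relative to DMSO.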

[3] = molecular target: Cellular tumor antigen p53 (Homo sapiens) (UniProt P04637); test: TOX21_p53_BLA_p3_ratio: Tox21 HCT-116 p53 Agonism Beta-lactamase Assay, Ratio, Phase 3 (AID 2283596)
Procedure, shortened: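 HCT116 p53-bla cells (4000/well) given compound in DMSO (217-fold dilution) after 5 h, incubated 16 h at 37C. CCF4-AM substrate 2 h at room temperature; 460/530 nm emission ratio, gain fitted against DMSO.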

[4] = TOX21_p53_BLA_p4_viability: Viability Assessment in the Tox21 HCT-116 p53 Agonism Beta-lactamase Assay, Phase 4 (AID 2283597);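 further: hits lower the luminescence signal meaning cytotoxicity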
Procedure, shortened: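 Compound exposure of HCT116 cells lasts 16 h at 37C, 5% CO2, with DMSO stocks diluted 217-fold. Cellular ATP is then quantified by CellTiter-Glo luminescence after 30 min at room temperature.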

[5] = molecular target: Cellular tumor antigen p53 (Homo sapiens) (UniProt P04637); test: TOX21_p53_BLA_p5_ratio: Tox21 HCT-116 p53 Agonism Beta-lactamase Assay, Ratio, Phase 5 (AID 2283599)
Procedure, shortened: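 HCT-116 p53-bla cells (4000/well) plated 5 h, dosed with compound (217-fold DMSO dilution) for 16 h at 37 C; CCF4-AM substrate 2 h at room temperature. Activity is the 460/530 nm emission ratio (405 nm excitation), fitted in gain-of-signal direction versus DMSO.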

[6] = TOX21_p53_BLA_p5_viability: Viability Assessment in the Tox21 HCT-116 p53 Agonism Beta-lactamase Assay, Phase 5 (AID 2283600)
Procedure, shortened: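 Counter-readout for cytotoxicity: ATP-dependent luminescence from CellTiter-Glo, read in the beta-lactamase wells after 30 min at RT, following a 16 h compound exposure at 37C.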

[7] = molecular target: Cellular tumor antigen p53 (Homo sapiens) (UniProt P04637); test: TOX21_p53_BLA_p4_ratio: Tox21 HCT-116 p53 Agonism Beta-lactamase Assay, Ratio, Phase 4 (AID 2283601)
Procedure, shortened: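 HCT-116 p53 beta-lactamase reporter cells (4000/well) preincubated 5 h, then compound (217-fold dilution of DMSO stock) for 16 h at 37C. CCF4-AM substrate added 2 h at room temperature; 460/530 nm emission ratio fitted upward versus DMSO.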

PGR (gene 5241) [8] = molecular target: PGR (gene 5241) (UniProt P06401); test: TOX21_PR_BLA_Followup_Antagonist_ratio: Tox21 HEK293 Progesterone Receptor (PR) Antagonism Beta-lactamase Follow-Up Assay, Ratio (AID 2283934)
Procedure, shortened: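 HEK293T PR-UAS-bla, 2% CS-FBS; 6 hr plating, then cpd + R5020 (1 nM final), 16 hr 37C/5% CO2. B/G FRET substrate 2 h RT. Ratio ch2/ch1 vs DMSO; CellTiter-Glo viability multiplexed, autofluorescence checked.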

[9] = TOX21_PR_BLA_Followup_Agonist_viability: Viability Assessment in the Tox21 HEK293 Progesterone Receptor (PR) Agonism Beta-lactamase Follow-Up Assay (AID 2283935);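 further: cells exposed to compound for 16 hr at 37 °C; signal loss means lower viability so actives are cytotoxic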
Procedure, shortened: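 HEK293T PR-UAS-bla, 3,000 cells/well, 2% CS-FBS; 6 hr pre-incubation; cpd in DMSO, 16 hr 37C; LiveBLAzer 2 hr RT, then CellTiter-Glo 30 min RT, luminescence. Decrease = lost viability.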

[10] = TOX21_PR_BLA_Followup_Antagonist_viability: Viability Assessment in the Tox21 HEK293 Progesterone Receptor (PR) Antagonism Beta-lactamase Follow-Up Assay (AID 2283936);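 further: hits lower the luminescence signal meaning cytotoxicity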
Procedure, shortened: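 PR-UAS-bla HEK293T cells (3,000/well, 2% charcoal-stripped FBS) given compound plus R5020 agonist, 16 h at 37C. CellTiter-Glo added after bla read, 30 min at room temperature; luminescence loss indicates cytotoxicity.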

PGR (gene 5241) [11] = molecular target: PGR (gene 5241) (UniProt P06401); test: TOX21_PR_LUC_Followup_Antagonist: Tox21 HEK293 Progesterone Receptor (PR) Antagonism Luciferase Follow-Up Assay (AID 2283938);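 further: curve fitted upward as signal gain over DMSO baseline despite antagonist label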
Procedure, shortened: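 A follow-up to the PR bla screen using HEK293-PR-A-luc cells, multiplexed with cell viability to flag cytotoxicity. Reporter luminescence after 16 h compound exposure was analysed relative to DMSO.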

[12] = CCTE_Harrill_HTTr_Viability_MCF7: CCTE's 6-hour Cell Viability Assessment for the High-Throughput Transcriptomics (HTTr) Platform, in MCF-7 cells cultured in DMEM + 10% fetal bovine serum, Harrill Lab (AID 2284010; active means hit-call score of the fitted dose curve at least 0.9, where 1 is the maximum; inactive means score below 0.9)
Procedure, shortened: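 Cells were dosed with chemicals in an eight-point dilution series, imaged 6 hours later for propidium iodide uptake, and the endpoint was analyzed by bidirectional fitting against DMSO as negative control.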

[13] = CCTE_Harrill_HTTr_Apoptosis_MCF7: CCTE's 6-hour Apoptosis Assessment for the High-Throughput Transcriptomics (HTTr) Platform, in MCF-7 cells cultured in DMEM + 10% fetal bovine serum, Harrill Lab (AID 2284011; active means hit-call score of the fitted dose curve at least 0.9, where 1 is the maximum; inactive means score below 0.9)
Procedure, shortened: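 Cells are dosed with test chemicals at eight concentrations and imaged 6 hours later for caspase-3/7 activity using a green fluorogenic detection reagent. Activity is fitted in both directions against DMSO controls.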

[14] = CCTE_Harrill_HTTr_CellCount_MCF7: CCTE's Cell Proliferation Assessment for the High-Throughput Transcriptomics (HTTr) Platform, Harrill Lab (AID 2284012);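 further: count of Hoechst-stained nuclei per well by high-content imaging in MCF-7 cells; cells exposed to compound for six hours; intended direction is loss of nuclei count meaning fewer cells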
Procedure, shortened: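 Chemicals in eight-point dilution series are added to MCF-7 cells for six hours, nuclei are stained with Hoechst and imaged, and per-well nuclei counts are fitted in both directions relative to DMSO controls.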

[15] = molecular target: Estrogen receptor (Homo sapiens) (UniProt P03372); test: CCTE_Deisenroth_AIME_96WELL_LUC_Active: CCTE's 96-well Estrogen Receptor Transactivation Assay with AIME metabolic competence (ERTA luciferase; metabolism positive), Deisenroth Lab (AID 2284023)
Procedure, shortened: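 Chemicals pre-incubated 2 h with alginate-immobilized phenobarbital/beta-naphthoflavone-induced male Sprague Dawley rat liver S9, then medium transferred to VM7Luc4E2 cells for 24 h luciferase read-out. 10-point series 0.002 - 200 uM; fitted relative to 17beta-estradiol.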

[16] = molecular target: Estrogen receptor (Homo sapiens) (UniProt P03372); test: CCTE_Deisenroth_AIME_96WELL_LUC_Inactive: CCTE's 96-well Estrogen Receptor Transactivation Assay without AIME metabolic competence (ERTA luciferase; metabolism negative), Deisenroth Lab (AID 2284025)
Procedure, shortened: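 VM7Luc4E2 breast cells, luciferase read 24 h after dosing with medium pre-incubated 2 h on alginate-water lids (metabolism negative). 10-point series 0.002–200 uM, single technical replicate, n≥4; fit relative to 17beta-estradiol.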

Measured: AC50

Cellular tumor antigen p53 (Homo sapiens), sequence (P04637 whole entry, looked up): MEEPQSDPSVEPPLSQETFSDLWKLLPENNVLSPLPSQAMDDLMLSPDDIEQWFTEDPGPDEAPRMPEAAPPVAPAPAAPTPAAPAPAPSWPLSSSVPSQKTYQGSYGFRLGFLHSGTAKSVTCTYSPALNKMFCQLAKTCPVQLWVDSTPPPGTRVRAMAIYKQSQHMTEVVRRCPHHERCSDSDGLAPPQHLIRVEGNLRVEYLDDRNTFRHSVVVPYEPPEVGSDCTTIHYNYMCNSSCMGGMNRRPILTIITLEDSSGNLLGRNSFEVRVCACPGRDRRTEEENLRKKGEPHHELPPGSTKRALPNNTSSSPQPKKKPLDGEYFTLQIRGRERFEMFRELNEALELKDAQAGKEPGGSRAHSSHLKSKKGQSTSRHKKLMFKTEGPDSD
PGR (gene 5241), sequence (P06401 whole entry, looked up): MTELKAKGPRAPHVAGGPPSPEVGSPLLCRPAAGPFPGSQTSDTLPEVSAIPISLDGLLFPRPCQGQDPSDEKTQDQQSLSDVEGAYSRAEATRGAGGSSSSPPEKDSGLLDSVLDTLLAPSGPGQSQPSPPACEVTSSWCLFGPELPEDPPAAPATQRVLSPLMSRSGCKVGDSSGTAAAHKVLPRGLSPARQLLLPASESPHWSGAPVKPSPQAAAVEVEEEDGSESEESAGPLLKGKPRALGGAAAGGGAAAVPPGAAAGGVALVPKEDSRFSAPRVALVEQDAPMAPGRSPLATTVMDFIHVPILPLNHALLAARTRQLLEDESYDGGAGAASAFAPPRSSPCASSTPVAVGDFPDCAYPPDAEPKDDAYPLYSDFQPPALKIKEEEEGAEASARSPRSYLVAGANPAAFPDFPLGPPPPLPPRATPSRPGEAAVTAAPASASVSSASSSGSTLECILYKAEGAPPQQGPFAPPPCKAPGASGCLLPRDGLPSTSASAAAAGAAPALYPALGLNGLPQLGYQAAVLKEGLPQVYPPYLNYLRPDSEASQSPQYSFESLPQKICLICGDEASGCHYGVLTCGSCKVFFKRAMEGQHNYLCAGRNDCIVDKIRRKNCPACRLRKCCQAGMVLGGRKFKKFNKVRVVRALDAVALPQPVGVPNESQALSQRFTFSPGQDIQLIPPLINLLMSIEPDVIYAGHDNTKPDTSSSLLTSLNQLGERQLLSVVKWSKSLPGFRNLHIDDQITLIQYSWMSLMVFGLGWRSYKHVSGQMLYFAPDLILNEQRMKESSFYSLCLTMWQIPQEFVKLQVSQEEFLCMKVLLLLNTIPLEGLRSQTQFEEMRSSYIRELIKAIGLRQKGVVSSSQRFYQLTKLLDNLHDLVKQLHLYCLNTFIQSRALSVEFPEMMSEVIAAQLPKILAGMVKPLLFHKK
Estrogen receptor (Homo sapiens), sequence (P03372 whole entry, looked up): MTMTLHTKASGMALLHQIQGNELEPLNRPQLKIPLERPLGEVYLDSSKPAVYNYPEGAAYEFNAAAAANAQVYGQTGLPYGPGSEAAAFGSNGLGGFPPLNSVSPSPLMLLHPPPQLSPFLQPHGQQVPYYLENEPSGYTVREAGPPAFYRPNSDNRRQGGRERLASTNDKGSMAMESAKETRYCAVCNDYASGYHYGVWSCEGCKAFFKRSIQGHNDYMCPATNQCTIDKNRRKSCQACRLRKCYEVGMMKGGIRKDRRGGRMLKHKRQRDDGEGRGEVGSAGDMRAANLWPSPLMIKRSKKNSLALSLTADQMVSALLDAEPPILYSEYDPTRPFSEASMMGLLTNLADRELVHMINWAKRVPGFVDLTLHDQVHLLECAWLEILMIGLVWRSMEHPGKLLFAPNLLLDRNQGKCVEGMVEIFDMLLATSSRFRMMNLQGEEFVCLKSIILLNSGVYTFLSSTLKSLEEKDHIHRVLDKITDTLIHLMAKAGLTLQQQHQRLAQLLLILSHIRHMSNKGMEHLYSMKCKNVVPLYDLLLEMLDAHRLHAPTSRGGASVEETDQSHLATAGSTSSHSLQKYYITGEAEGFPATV

N#CCC(=O)NN
inactive: [1] | [2] | [3] | [4] | [5] | [6] | [7]

c1ccc(CN(CC2=NCCN2)c2ccccc2)cc1
inactive: [1] | [2] | [3] | [4] | [5] | [6] | [7]

CC1=Nc2ccccc2C1(C)C
inactive: [1] | [2] | [3] | [4] | [5] | [6] | [7]

CN(C)CC/C=C1\c2ccccc2Sc2ccc(Cl)cc21
active: [2] 33.1 µM | [4] 35.7 µM | [7] 21.9 µM
inactive: [1] | [3] | [5] | [6]

CO[C@H]1C[C@H](O[C@@H]2/C(C)=C/C[C@@H]3C[C@@H](C[C@]4(CC[C@H](C)[C@@H](C5CCCCC5)O4)O3)OC(=O)[C@@H]3C=C(C)/C(=N/O)[C@H]4OC/C(=C\C=C\[C@@H]2C)[C@]43O)O[C@@H](C)[C@@H]1O
inactive: [1] | [2] | [3] | [5] | [6] | [7]
active: [4] 40.7 µM

CCOC(=O)c1cccc(N)c1
inactive: [1] | [2] | [3] | [4] | [5] | [6] | [7]

O=C1O[C@H](CO)[C@@H](O)[C@H](O)[C@H]1O
inactive: [1] | [2] | [3] | [4] | [5] | [6] | [7]

CCOC(=O)OC(C)OC1=C(C(=O)Nc2ccccn2)N(C)S(=O)(=O)c2ccccc21 (stereo not drawn)
inactive: [1] | [2] | [3] | [4] | [5] | [6] | [7]

Cc1ccc([N+](=O)[O-])cc1Cl
inactive: [1] | [2] | [3] | [4] | [5] | [6] | [7]

COc1ccc(CCNC[C@H](O)c2ccc(O)cc2)cc1OC
inactive: [1] | [2] | [3] | [4] | [5] | [6] | [7]

Nc1cc(Cl)c([N+](=O)[O-])cc1O
inactive: [1] | [2] | [3] | [4] | [5] | [6] | [7]

O=[N+]([O-])c1ccc2c(c1)Cc1ccccc1-2
active: PGR (gene 5241) [8] 25 µM | PGR (gene 5241) [11] 31 µM | [16] 26.8 µM
inactive: all other assays above

From PubChem BioAssay (EPA / NIEHS)
